# According to PubChem BioAssay AID1053 (University of Pittsburgh Molecular Library Screening Center, 2008):
# Values joined by “and” are separate entries in the source; they are usually repeats but may differ in a detail not shown here. Equal values may be shown once. Unmarked numbers belong to inactive results. The rule behind the calls is not given here.
# Target: Serine/threonine-protein kinase PLK1 (Homo sapiens) (UniProt P53350)
# Assay: Plk1 polo box domain binding inhibitors, SAR follow-up, biochemical, fluorescence polarization, purchased analogs (AID 1053)
# Conditions: Plk1 PBD fluorescence polarization peptide binding; at 20 µM; stronger effect = higher value
# Serine/threonine-protein kinase PLK1 (Homo sapiens), sequence (P53350 whole entry, looked up, the tested form may be a part): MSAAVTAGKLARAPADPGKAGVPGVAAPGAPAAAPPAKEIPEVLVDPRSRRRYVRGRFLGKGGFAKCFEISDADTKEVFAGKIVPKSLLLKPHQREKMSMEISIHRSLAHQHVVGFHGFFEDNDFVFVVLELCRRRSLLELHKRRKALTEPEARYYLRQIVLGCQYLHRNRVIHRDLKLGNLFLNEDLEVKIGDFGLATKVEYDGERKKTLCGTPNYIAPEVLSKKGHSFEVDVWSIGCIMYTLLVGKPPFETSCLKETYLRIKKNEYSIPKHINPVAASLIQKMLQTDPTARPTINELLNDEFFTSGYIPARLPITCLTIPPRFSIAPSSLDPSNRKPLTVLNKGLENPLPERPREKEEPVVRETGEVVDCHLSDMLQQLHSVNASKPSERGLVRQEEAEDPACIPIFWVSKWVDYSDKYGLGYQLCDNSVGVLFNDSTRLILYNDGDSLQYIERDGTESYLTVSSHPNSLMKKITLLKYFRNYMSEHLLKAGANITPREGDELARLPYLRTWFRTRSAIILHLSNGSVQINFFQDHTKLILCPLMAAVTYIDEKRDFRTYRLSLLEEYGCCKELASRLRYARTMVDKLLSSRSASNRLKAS
row,Structure (SMILES),inhibition
1,CCOC(=O)c1ccc(NC(=O)c2cc3ccccc3c(=O)o2)cc1,-35.6%
2,Cn1nc(-c2ccc([N+](=O)[O-])cc2)nc2c(=O)n(C)c(=O)nc1-2,31.6%
3,CC(=O)N(CN1C(=O)c2ccccc2C1=O)c1ccc(I)cc1,-50.3% and -70.1%
4,COC(=O)c1ccc(N(/N=C2\Sc3ccccc3C2=O)C(C)=O)cc1,-20.9%
5,CC(=O)N(CN1C(=O)c2ccc(Br)cc2C1=O)c1ccc(Cl)cc1,-43%
6,CC(=O)N(CN1C(=O)c2ccccc2C1=O)c1ccccc1C,-32.5% and -28.6%
7,CCn1nc(-c2ccc(C(=O)OC)cc2)nc2c(=O)n(C)c(=O)nc1-2,-9.29%
8,CCOC(=O)c1ccc(N=Cc2c(O)n(-c3ccc(OCC)cc3)c(=O)[nH]c2=O)cc1,-112%
9,Cn1c(=O)[nH]c2nnc(-c3ccc(F)cc3)nc2c1=O,-42.3%
10,Cn1nc(-c2ccc(C(F)(F)F)cc2)nc2c(=O)n(C)c(=O)nc1-2,13.6% and 30.2%
11,CCOC(=O)c1ccc(N=Cc2c(O)n(Cc3ccc4c(c3)OCO4)c(=O)[nH]c2=O)cc1,-19.4%
12,COc1ccc(C(=O)COC(=O)c2ccc(NC(=O)c3ccccc3)cc2)cc1,40.3%
13,O=c1[nH]c2c(c(O)c1-c1ccccc1)c(=O)n(-c1ccccc1)c(=O)n2-c1ccccc1,-40.4%
